Reference: paper PMC4336329 (PLoS ONE, 2015)
Screen size: about 310,000 compounds; about 14,000 (4.5%) showed an effect of 50% or more. The effect is printed as a negative number. Shown is part of a subset that was picked to be rich in strong results.

Target: human ether-à-go-go-related gene (hERG) potassium channel (human, UniProt Q12809)
Experiment: primary screen, population patch clamp on CHO cells stably expressing hERG; higher = less effect of the substance
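Further: peak tail current of the secondary pulse compared with the same well before compound.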

Chain of human ether-à-go-go-related gene (hERG) potassium channel (Q12809 whole entry, looked up): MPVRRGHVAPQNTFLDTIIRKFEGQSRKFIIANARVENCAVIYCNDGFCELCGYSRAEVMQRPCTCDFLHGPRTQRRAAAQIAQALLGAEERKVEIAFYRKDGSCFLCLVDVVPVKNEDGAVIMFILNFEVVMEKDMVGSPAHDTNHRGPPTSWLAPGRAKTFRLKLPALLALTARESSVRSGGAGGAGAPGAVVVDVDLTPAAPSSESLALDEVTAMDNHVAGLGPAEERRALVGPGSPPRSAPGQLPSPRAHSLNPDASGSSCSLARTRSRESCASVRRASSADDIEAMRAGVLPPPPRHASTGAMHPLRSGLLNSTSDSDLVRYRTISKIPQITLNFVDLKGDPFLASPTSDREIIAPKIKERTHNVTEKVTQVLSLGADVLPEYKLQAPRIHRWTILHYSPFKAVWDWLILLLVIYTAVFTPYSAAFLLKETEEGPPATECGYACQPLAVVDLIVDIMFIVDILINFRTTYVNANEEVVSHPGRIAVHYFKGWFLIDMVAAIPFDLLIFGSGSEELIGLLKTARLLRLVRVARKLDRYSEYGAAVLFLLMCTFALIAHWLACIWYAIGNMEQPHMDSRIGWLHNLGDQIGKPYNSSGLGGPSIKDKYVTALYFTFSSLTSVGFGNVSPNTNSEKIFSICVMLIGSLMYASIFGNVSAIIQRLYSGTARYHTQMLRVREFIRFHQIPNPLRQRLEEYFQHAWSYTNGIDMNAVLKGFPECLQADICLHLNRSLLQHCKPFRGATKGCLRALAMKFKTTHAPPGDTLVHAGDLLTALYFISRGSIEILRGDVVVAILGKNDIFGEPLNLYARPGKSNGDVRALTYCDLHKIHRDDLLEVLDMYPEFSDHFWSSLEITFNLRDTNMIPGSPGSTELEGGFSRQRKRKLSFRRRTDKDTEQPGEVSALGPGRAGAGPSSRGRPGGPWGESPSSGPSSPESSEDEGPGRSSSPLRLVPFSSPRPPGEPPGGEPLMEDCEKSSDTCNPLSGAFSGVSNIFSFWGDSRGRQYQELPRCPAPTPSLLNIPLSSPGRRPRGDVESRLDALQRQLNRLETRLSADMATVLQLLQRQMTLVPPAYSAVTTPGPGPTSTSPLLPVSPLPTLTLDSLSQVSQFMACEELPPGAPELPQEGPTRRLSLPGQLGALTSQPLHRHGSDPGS

SMILES	hERG current change (%, negative = inhibition) at 10uM
CN1CCN(C(=O)C2=C[C@@H](c3coc4ccccc4c3=O)C[C@@H](OCc3ccc(CO)cc3)O2)CC1	-22.5%
NC(=S)/N=C/c1c(O)[nH]c(=O)[nH]c1=O	12.5%
Cc1[nH]n(-c2ccccc2)c(=O)c1/C=N/n1c(C)nc2ccccc2c1=O	11.8%
CC1CCCCN1C(=O)COC(=O)c1ccc2c(c1)C(=O)N(Cc1ccco1)C2=O (stereo not drawn)	-34.9%
Cc1nc2cc(-c3ccccc3)nn2c(C)c1CCC(=O)N1CCN(c2ccccc2)CC1	-65.7%
COc1ccccc1/C=C(/C#N)C(=O)O	18.5%
Cc1ccccc1C1CC(c2ccc(Br)cc2)Nc2nc(N)nn21 (stereo not drawn)	-52.3%
COc1ccc(C(=O)C2CCN(C(=S)Nc3ccc(F)cc3)CC2)cc1	-46.9%
CCOc1ccc2[nH]c3c(N4CCN(C(=O)c5ccco5)CC4)ncnc3c2c1	-58.4%
CCOC(=O)C1(Cc2ccccc2)CCN(Cc2ccc(C)s2)CC1	-46%
Cc1cccc2sc(NC(=O)c3ccc(OCC4CCCO4)cc3)nc12 (stereo not drawn)	9.85%
CCCc1cc(=O)oc2cc(C)cc(OC(C)C(=O)NCc3ccccn3)c12 (stereo not drawn)	-8.3%
COC(=O)Cc1[nH]nc2c1C(c1c[nH]c3ccccc13)C(C#N)=C(N)O2 (stereo not drawn)	17.8%
Cc1cccc(N2CCN(C(=O)COc3ccc4ccc(=O)oc4c3)CC2)c1C	5.66%
COC(=O)c1c(NC(=O)CCS(=O)(=O)c2ccccc2)sc2c1CCN(C)C2.Cl	-48%
CCOC(=O)c1ccc(NC(=O)c2c(C)[nH]c(C(=O)OCC)c2C)cc1	-6.95%
NC(=O)C1CCN(CC(=O)Nc2ccccc2Sc2ccc(Cl)cc2)CC1	-53.7%
Cc1ccc(C2=C/C(=C\c3cccnc3)C(=O)O2)cc1	30.8%
O=C(O)COn1c(-c2ccccc2)nc2ccc([N+](=O)[O-])cc21	11.3%
O=C(CN1CCCCC1)Nc1cc(Cl)ccc1Cl	-0.685%
On1c(-c2ccc(Cl)cc2)nc2ccccc21	13.9%

SMILES	hERG current change (%, negative = inhibition) at 10uM
COc1ccccc1-c1ccc(=O)n(CC(=O)NC(C)(C)C)n1	14%
CCOCCn1c(=O)c2c(nc3n2CC(C)CN3Cc2ccccc2)n(C)c1=O (stereo not drawn)	-49.5%
Cc1cc(C)c2[nH]c(=O)c(CN(Cc3ccccc3)C(=S)NCCCN(C)C)cc2c1	-52.8%
Cc1nc2cc(-c3cccc(F)c3)nn2c(C)c1CCC(=O)N1CCN(c2ccccn2)CC1	-13.1%
CCN1CCN(c2nc3ccccc3n3cnnc23)CC1	-14.8%
O=c1cc(CSc2nnc(C3CC3)n2Cc2ccccc2)nc2sccn12	11.7%
COc1ccccc1CCn1c(N)cc(=O)[nH]c1=O	18.4%
NS(=O)(=O)c1ccc(CCNC(=O)CNS(=O)(=O)c2cccc(Br)c2)cc1	13.2%
COc1ccc2nc(Nc3nc4cc5c(cc4s3)OCO5)sc2c1	6.67%
Cc1ccc(Nc2nc(N)nc(CN3CCCCCC3)n2)c(C)c1	-45.8%
O=C(CN1CCCC1)Nc1ccc(NC(=O)Nc2ccccc2)cc1	6.42%
Cc1ccccc1NC(=O)C1=CC=CN2CCS(=O)(=O)N=C12	-11.7%
COc1ccc(CCC(C)NCc2ccc(Cl)c(Cl)c2)cc1 (stereo not drawn)	-53.7%
COc1ccc(Cl)cc1NC(=O)C(C)Sc1nnc(C2CC2)n1C1CC1 (stereo not drawn)	-69.5%
CC(C)c1ccc(S(=O)(=O)N2CCN(C(=O)c3ccc(N4CCCC4)c([N+](=O)[O-])c3)CC2)cc1	-55.1%
COc1ccc(CNC(=O)COC(=O)CC(NC(N)=O)c2ccc(Cl)cc2)cc1OC (stereo not drawn)	1.27%
O=C(NCc1cccs1)c1cc2c(s1)CS(=O)(=O)C2	-0.732%
O=C(Cc1ccc(-n2c(=O)c3ccccc3n(Cc3ccccc3Cl)c2=O)cc1)NCC1CCCO1 (stereo not drawn)	-1.93%
Cn1c(SCC(=O)NC2CCCC2)nnc1-c1ccncc1	33.9%
C[C@H](N)c1nnc(SCC(=O)c2ccc(Cl)cc2)o1	-6.79%
CC(CCc1ccccc1)NCc1ccncc1 (stereo not drawn)	-8.72%
